Bioassay records deposited in PubChem BioAssay by National Center for Advancing Translational Sciences (NCATS).
The list is not random: actives were taken first. Their share in the collection is about 11%.
JMJD2A Tudor inh: qHTS Assay for Inhibitors of JMJD2A-Tudor Domain | Potency, µM (top dose mostly 114 µM), inactives show at the highest dose activity change, negative = inhibition, most hits filed as inhibitors | Lysine-specific demethylase 4A (Homo sapiens), O75164 | 4.4% of 390,000 active | AlphaScreen JMJD2A-Tudor / H3K4me3 peptide binding | AID 504339, 2011; note: % is set by controls: 0 for no effect and ±100 for the full control effect; nearly all actives have a fitted effect of over 50% in size
Target sequence (O75164 whole entry, looked up, the tested form may be a part): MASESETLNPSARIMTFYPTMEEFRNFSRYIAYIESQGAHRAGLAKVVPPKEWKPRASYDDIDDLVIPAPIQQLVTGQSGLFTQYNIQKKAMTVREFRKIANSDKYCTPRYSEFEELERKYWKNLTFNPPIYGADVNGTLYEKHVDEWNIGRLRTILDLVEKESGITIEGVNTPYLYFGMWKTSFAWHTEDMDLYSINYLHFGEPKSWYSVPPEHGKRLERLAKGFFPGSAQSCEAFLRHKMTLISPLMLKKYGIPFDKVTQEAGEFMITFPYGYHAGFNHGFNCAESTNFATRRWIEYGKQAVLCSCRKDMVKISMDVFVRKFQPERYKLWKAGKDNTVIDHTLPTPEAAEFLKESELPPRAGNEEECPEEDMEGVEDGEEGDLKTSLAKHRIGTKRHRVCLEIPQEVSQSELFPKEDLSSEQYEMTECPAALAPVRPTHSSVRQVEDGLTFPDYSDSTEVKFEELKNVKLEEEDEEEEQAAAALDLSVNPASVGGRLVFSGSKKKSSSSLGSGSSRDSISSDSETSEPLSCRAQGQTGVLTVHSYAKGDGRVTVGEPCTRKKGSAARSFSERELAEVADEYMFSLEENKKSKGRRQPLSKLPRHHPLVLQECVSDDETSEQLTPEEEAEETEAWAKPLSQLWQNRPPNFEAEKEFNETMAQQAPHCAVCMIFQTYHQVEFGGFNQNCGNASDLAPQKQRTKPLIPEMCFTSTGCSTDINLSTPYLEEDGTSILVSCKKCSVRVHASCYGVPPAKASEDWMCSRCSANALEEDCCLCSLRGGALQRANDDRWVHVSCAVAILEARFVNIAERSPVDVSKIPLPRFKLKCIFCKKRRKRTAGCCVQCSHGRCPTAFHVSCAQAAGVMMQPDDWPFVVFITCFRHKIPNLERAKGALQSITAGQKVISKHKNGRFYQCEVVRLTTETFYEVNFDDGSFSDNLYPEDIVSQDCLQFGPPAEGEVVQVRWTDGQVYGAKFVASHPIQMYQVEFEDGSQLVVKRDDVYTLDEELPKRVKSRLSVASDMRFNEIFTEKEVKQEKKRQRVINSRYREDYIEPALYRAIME
HP1b chromo inh: HTS for Inhibitors of HP1-beta Chromodomain Interactions with Methylated Histone Tails. AlphaScreen HP1-beta / biotin-H3K9me3 peptide binding. Potency, µM (doses to about 114 µM), for inactives: top-dose activity change, negative = inhibition, hits mostly inhibitors. 0.56% of 390,000 active; note: nearly all actives have a fitted effect of over 70% in size
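HP1-beta protein (50 nM final) preincubated 30 min at room temperature with biotinylated H3(1-18)K9me3 peptide (50 nM) in PBS pH 7.4, 0.01% Tween-20, then compound added for 30 min. AlphaScreen streptavidin donor/nickel chelate acceptor beads (10 ug/mL final), 30 min dark, luminescence read.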
L3MBTL1 inh: qHTS Assay for the Inhibitors of L3MBTL1. Lethal(3)malignant brain tumor-like protein 1 (Homo sapiens), Q9Y468. AlphaScreen L3MBTL1–H3K9me1 peptide binding. Potency, µM (titrated, usually from 57.1 µM), without a hit: at the top dose activity, negative = inhibition, hits mostly inhibitors. 0.66% of 230,000 active. AID 485360, 2010; note: % is set by controls: 0 for no effect and ±100 for the full control effect; nearly all actives have a fitted effect of over 60% in size
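AlphaScreen assay: L3MBTL1 (50 nM final) was preincubated 30 min at room temperature with biotinylated H3(1-15)K9me1 peptide (75 nM final), then 30 min with library compounds; streptavidin donor and nickel chelate acceptor beads (10 ug/mL final) added, 30 min dark.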
BAZ2B block: qHTS Assay for Inhibitors of BAZ2B | Bromodomain adjacent to zinc finger domain protein 2B (Homo sapiens), Q9UIF8 | AlphaScreen BAZ2B-H3K14Ac peptide displacement | Potency, µM (top dose mostly 114 µM), without a hit: at the top dose activity change, negative = inhibition, hits mostly inhibitors | 4.4% of 360,000 active | AID 504333, 2011; note: % is set by controls: 0 for no effect and ±100 for the full control effect; nearly all actives have a fitted effect of over 60% in size
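AlphaScreen luminescence quantifies BAZ2B engagement of H3K14Ac peptide; the protein and biotinylated peptide are both at 50 nM final, buffer PBS pH 7.4 with 0.01% Tween-20, all steps at room temperature.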
G9a block: qHTS Assay for Inhibitors of Histone Lysine Methyltransferase G9a; Potency, µM (series often up to 102 µM), for the others: top-dose activity, negative = inhibition, actives largely listed as inhibitors; AID 504332, 2011; G9a H3K9 monomethylation, AlphaScreen, 2 h; 8.8% of 350,000 active; Histone-lysine N-methyltransferase EHMT2 (Homo sapiens), Q96KQ7; note: % is set by controls: 0 for no effect and ±100 for the full control effect; nearly all actives have a fitted effect of over 75% in size
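Signal arises when biotinylated H3K9 peptide, once monomethylated, bridges streptavidin donor and antibody-captured acceptor beads. Enzyme at 20 nM was preincubated 15 min with test compounds; peptide 500 nM and SAM 20 uM then reacted for 2 h.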
* = called active by the depositor; u = inconclusive; x = not tested or not shown; [ ] = remark or other dose. Calls come from the whole dose curve; as a rule, active = well fitted inhibition curve with a large enough effect; inconclusive = small, poorly fitted or top-dose-only effect; inactive = no such curve, though single readings can be large or run the other way. Potency is the fitted concentration of half-maximal effect.

SMILES	JMJD2A Tudor inh	HP1b chromo inh	L3MBTL1 inh	BAZ2B block	G9a block
COc1ccc(C(=O)CCNc2ccc3c(c2)OCCO3)cc1	-18.8%	-5.3%	-4.8%	-26.7%	3.16µM*
Cc1cccc(NC(=O)CSc2nc3ccccc3nc2N2CCOCC2)c1C	-13.4%	21.2%	x	-5.1%	2.8%[59 µM]
Cc1ccccc1NC(=O)CCC(=O)N/N=C/c1ccncc1	-17.6%[11.4 µM]	61.6%	-7.0%	u	7.08µM*
S=C(NCCc1ccccc1)Nc1ccccn1	-13.4%	u	-0.5%	-24.0%	1.41µM*
CC(C)Cc1nnc(NC(=O)CCc2c[nH]c3ccccc23)s1	-25.4%	28.6%	x	-21.5%	-35.0%
COc1ccccc1CNC(=O)c1ccc(S(=O)(=O)N(C)c2ccccc2)cc1	-3.4%	27.9%	11.5%	9.3%	-32.6%
Cc1cccc(N=Nc2cn[nH]c2-c2ccco2)c1	-10.5%[11.4 µM]	u	u	20µM*	u
O=Nc1c(O)n(Cc2ccc(Cl)cc2Cl)c2ccccc12	u	-2.6%	-12.7%	44.7µM*	u
COc1cc(NC(=O)CNS(=O)(=O)c2cccs2)cc(OC)c1OC	-24.8%	21.9%[57 µM]	x	2.1%	6.5%[59 µM]
Cc1ccc(OCc2nc(-c3ccc(C(=O)NCCc4ccc(S(N)(=O)=O)cc4)cc3)oc2C)cc1	1.5%	46.8%	x	3.8%	6.6%[59 µM]
Cc1ccc(-n2nc(C(=O)Nc3ccc(Br)cc3C)c(=O)n(C)c2=O)cc1	-4.8%	18.9%[57 µM]	x	-1.4%	-0.6%[59 µM]
Cn1cnc(C(=O)N2CCc3ccccc3C2)c1C(=O)N1CCc2ccccc2C1	15.8µM*	u	3.9%	x	x
C=CCn1c2ccccc2c2n[nH]c(=S)nc21	-31.6%	9.4%	0.0%	-34.6%	10µM*
Cc1ccc(C)c(NC(=O)Nc2ccc3c(c2)OCO3)c1	-7.8%	21.7%	x	-12.1%	5.2%[12.7 µM]
CN1CCN(C(=O)/C(=C/c2ccco2)NC(=O)c2ccccc2)CC1	-15.4%	-25.8%	x	3.3%	-22.5%
COc1ccccc1NC(=O)CSc1cn(CC(=O)N2CCCC2)c2ccccc12	-26.7%	38.3%	x	u	-29.5%[59 µM]
C(=N\NC1=NCCN1)/c1ccncc1	u	7.4%	-5.5%	u	39.8µM*
Cc1cc(/C=N/n2cnnc2)c(C)n1-c1ccc(OCc2ccc(F)cc2)cc1	56.2µM*	u	-16.5%	u	u
CCN(CC)C(=O)Cn1ncc2c([nH]c3ccc(C)cc32)c1=O	-12.0%	14.0%	x	12.0%[57.1 µM]	1.1%[59 µM]
COc1cc(C2C(C(=O)OCC(C)C)=C(C)N=C3SCCC(=O)N32)ccc1OCc1ccccc1 (stereo not given)	-19.6%	6.5%	x	-4.7%	-27.2%[59 µM]
FC(F)(F)c1ccccc1NC(=S)Nc1cccc2cnccc12	-28.2%	u	0.9%	u	35.5µM*
Cc1n[nH]c(C)c1CCC(=O)N/N=C/c1c(C)[nH]c2ccccc12	-16.6%	26.8%	x	u	6.0%
CCCn1c(NCc2cccs2)nc2ccccc21	-14.1%	45.5%	4.5%	x	9.7%[59 µM]
CCCN(CCC)C(=O)c1cc2c(=O)n3cccc(C)c3nc2n1C	-4.3%	41.4%	x	0.1%	12.3%[59 µM]
CCCC(C)c1nnc(NC(=O)CN2C(=O)c3ccccc3C2=O)s1 (stereo not given)	-3.0%	4.1%	4.6%	u	7.94µM*
SMILES	JMJD2A Tudor inh	HP1b chromo inh	L3MBTL1 inh	BAZ2B block	G9a block
O=C1CC(C(=O)O)S/C(=N\NC(=O)c2ccccc2)N1 (stereo not given)	1.41µM*	10.6%	12.3%	50.1µM*	u
COC(=O)CCCC1=CC2=CC(=O)C(C)(OC(=O)c3cccs3)C(=O)C2=CN1c1ccc(OC)cc1 (stereo not given)	u	-9.9%	x	-30.0%	-5.9%[59 µM]
COc1ccc(C)cc1NS(=O)(=O)c1ccc2c3c(cccc13)C(=O)N2	56.2µM*	-59.4%	x	-20.7%	-37.1%[59 µM]
Cc1ccc(C)c(Cn2c3ccccc3c3cnn(CC(=O)NC(C)c4ccccc4)c(=O)c32)c1 (stereo not given)	-8.1%	12.7%	x	-29.2%	-11.5%[59 µM]
CN(CCO)c1ccc(C=NNc2ccc([N+](=O)[O-])cc2S(=O)(=O)Nc2ccccc2C(=O)O)cc1	44.7µM*	44.7µM*	u	x	x
Nc1nc(N2CCCCC2)nc2ccccc12	-5.7%	25.2%	4.7%	-4.2%	50.1µM*
COc1ccc(OCc2cc(C(=O)O)c(C)o2)cc1	x	x	u	79.4µM*	44.7µM*
O=C(CSc1nc(=O)[nH]c2c1CCC2)NCc1ccc(Cl)cc1	5.8%	27.0%	x	4.7%	9.7%[59 µM]
CCc1ccc2nc(NC(=O)c3ccc(N4C(=O)CCC4=O)cc3)sc2c1	0.3%	26.7%	x	0.0%	-2.5%[59 µM]
Cc1ccc(C(C)C)c(OCC(=O)NCC2(N(C)C)CCCCC2)c1	-22.2%	43.7%	x	u	-0.4%[59 µM]
COc1cc(CN(C)CCc2ccccn2)cc(OC)c1OC	7.94µM*	u	-9.8%	20µM*	u
COc1cc(C(=O)N2CCN(S(=O)(=O)c3ccc(Cl)cc3)CC2)ccc1OCC(=O)N1CCOCC1	-7.0%	66.4%	x	x	x
O=C(CCN1C(=O)S/C(=C/c2ccccc2)C1=O)Nc1ccc(O)c(C(=O)O)c1	-7.6%	10.1%	x	-15.3%	4.4%[0.0925 µM]
CCOc1cc(/C=N/NC(=O)CN2CCCCC2)ccc1OCc1ccc(Cl)cc1	u	10.9%	-8.6%	50.1µM*	-3.9%[59 µM]
Fc1ccc(Nc2ncnc3c2nc2n3CCCCC2)c(F)c1	-10.2%	11.2%	x	-2.1%	0.6%[59 µM]
Cc1ccccc1OCC(=O)Nc1nnc(COc2ccccc2)s1	0.0%	33.1%	x	x	x
CCOC(=O)c1c(C)n(CCOc2ccccc2)c2ccc(O)cc12	-11.2%	9.8%	x	3.3%	3.98µM*
Cn1c(=S)n(C)c2ccccc21	8.3%	61.5%	-8.0%	-18.1%	-7.0%[59 µM]
Cn1c(NC(=O)c2ccccc2F)cc(=O)n(C)c1=O	-9.0%	36.1%	x	-29.9%	56.2µM*
c1ccc2oc(C3=NNC(=NC4CC4)SC3)cc2c1	u	-12.3%	-19.1%	u	11.2µM*
CC(C)OCCCNC(=O)C(NS(=O)(=O)c1ccc2c(c1)c(=O)n(C)c(=O)n2C)c1ccccc1 (stereo not given)	x	x	4.1%	-4.1%	14.1µM*
COc1ccccc1NC(=O)CN1C(=O)C2(SCC(=O)N2c2ccc(C)c(C)c2)c2ccccc21 (stereo not given)	-15.2%	33.3%	x	1.8%[57.1 µM]	-9.8%[59 µM]
COc1ccc(CN(C)CC2CCCN(CCc3ccccc3C)C2)cc1O (stereo not given)	-33.1%	19.8%	-11.3%	-1.8%	x
COc1ccc(N2CCN(C(CNC(=O)C(=O)NCCc3ccccc3)c3cccnc3)CC2)cc1 (stereo not given)	-17.8%	39.4%	x	-2.4%	-5.6%[59 µM]
